Source: PubChem (several laboratories)
Rows were chosen to be rich in hits. Some 5.9% of all compounds tested hit in one or more screens of this group.
ALR inh – blocks human ALR sulfhydryl oxidase activity; inhibition, % (concentration not given with the values); AID 485317; P55789; purified ALR, DTT oxidation, H2O2 HRP-luminol luminescence; 290,000 compounds, 3.8% hits;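 active means mean replicate inhibition above about 79%, with every replicate also reaching it, limit read from the data; inconclusive means only one of the two criteria met; inactive means mean below limit and not every replicate reaching it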
Target sequence (P55789 whole entry, looked up): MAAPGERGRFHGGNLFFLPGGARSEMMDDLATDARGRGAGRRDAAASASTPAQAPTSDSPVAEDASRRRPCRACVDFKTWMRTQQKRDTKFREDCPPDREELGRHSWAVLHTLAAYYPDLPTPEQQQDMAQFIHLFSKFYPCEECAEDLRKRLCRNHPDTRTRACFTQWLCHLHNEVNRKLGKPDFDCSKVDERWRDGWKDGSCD
PRMT1 inh – inhibitors of human PRMT1. inhibition, % at 2.79 µM. recombinant PRMT1, activity-based probe fluorescence polarization. 370,000 compounds, 1.3% hits. Q99873;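 active means inhibition above about 21% made by adding two undisclosed values, limit read from the data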
Target sequence (Q99873 whole entry, looked up): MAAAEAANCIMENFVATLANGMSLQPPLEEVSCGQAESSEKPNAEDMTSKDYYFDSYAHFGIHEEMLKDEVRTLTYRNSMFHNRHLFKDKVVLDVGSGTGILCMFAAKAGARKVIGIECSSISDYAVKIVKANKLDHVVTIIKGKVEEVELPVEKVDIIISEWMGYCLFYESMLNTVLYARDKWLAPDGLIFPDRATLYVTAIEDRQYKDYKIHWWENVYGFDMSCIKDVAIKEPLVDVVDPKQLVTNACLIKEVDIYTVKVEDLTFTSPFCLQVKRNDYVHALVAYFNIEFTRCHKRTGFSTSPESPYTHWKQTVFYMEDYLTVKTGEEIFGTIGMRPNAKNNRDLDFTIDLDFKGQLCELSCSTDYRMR
LANA-H2B inh – blocks KSHV LANA binding to histone H2A/H2B | Q9QR71 | cell-free LANA-H2A/H2B peptide, fluorescence polarization | inhibition, % (concentration not given with the values) | 320,000 compounds, 0.6% hits | AID 2629; in the data active means inhibition mostly above about 10%, no sharp cut-off; inactive means mostly below about 6.7%
rCAG binder – molecules binding r(CAG) RNA repeats; r(CAG) RNA repeat, TO-PRO-1 dye displacement fluorescence; inhibition, % at 3 µM; 370,000 compounds, 1.3% hits; AID 651821;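 active means inhibition above the plate cutoff, the mean of all test compounds on that plate plus 3 SD, cut at about 35% in these data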;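 further: 0% = DMSO alone and 100% = 100 µM mitoxantrone as full dye displacement; higher means more dye released from RNA so lower well fluorescence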
ABHD5 PLIN5 PPI – inhibitors of human ABHD5-perilipin-5 interaction; Split G. princeps luciferase complementation, luminescence, 4 h; inhibition, % at 4 µM; 360,000 compounds, 0.78% hits;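 active means inhibition above the mean inhibition across every tested compound plus 3 SD, cut at about 22% in these data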;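 further: 0% = DMSO only wells and the 100% control is not disclosed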
Rtt109 Vps75 – blocks Candida albicans Rtt109/Vps75 acetyltransferase activity. Q5AAJ8. purified Rtt109/Vps75, ThioGlo CoA-SH fluorescence, 4 h. inhibition, % at 34.9 µM. 330,000 compounds, 0.16% hits;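 active means inhibition of at least 50% in every replicate; inconclusive means best replicate reaches 50% inhibition but some replicates fall short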
PRMT1 inh conf – PRMT1 (human) inhibition, FP confirmation; shares compounds with PRMT1 inh; recombinant His-PRMT1, activity-based probe fluorescence polarization; inhibition, % at 2.79 µM; 3,300 compounds, 42% hits; AID 687036;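 active means mean inhibition across replicates above the hit cutoff derived for the earlier primary screen, cut at about 22% in these data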
* = called active by the depositor; i = inactive; ? = inconclusive; . = no result given.

SMILES	ALR inh	PRMT1 inh	LANA-H2B inh	rCAG binder	ABHD5 PLIN5 PPI	Rtt109 Vps75	PRMT1 inh conf
CCS(=O)(=O)NC(C)c1nnc2n1-c1ccc(Br)cc1C(c1ccccc1Cl)=NC2 (stereo not drawn)	2	3	0	-3	-1	.	.
Cc1cc(C)c2c(ccc3cccc[n+]32)c1	-4	-3	-4	-1	2	.	.
CCOC(=O)CC(SP1(=S)OCC2(CCCCC2)CO1)C(=O)OCC (stereo not drawn)	.	25*	.	0	-1	-3	18
CCOC(=O)C1CCCN(c2ccc([N+](=O)[O-])c3nonc23)C1 (stereo not drawn)	.	122*	.	i	14	-1	135*
CN(C)c1ccc(/C=C2/C(=O)NC(=O)N(Cc3ccco3)C2=O)cc1	19	29*	-2	26	2	2	3
Cc1cc(N2CCNC[C@@H]2C)ccc1N1CC[C@@H](O)C1	.	47*	.	5	.	.	3
CCOC(=O)c1cc(CC)sc1/N=C/C1C(=O)NC(=S)NC1=O	97*	41*	-1	3	-30	1	12
Oc1ccc(C2=CCNCC2)cc1O	99*	25*	11	5	-8	2	28*
COc1ccc2c(c1)C13CCCC[C@@H]1C(C2)N(C)CC3 (stereo partly drawn)	2	136*	1	1	3	-2	4
CCOC(=O)c1cc(CC)sc1/N=C/c1c(O)[nH]c(=S)[nH]c1=O	98*	81*	-1	-2	-11	.	8
Nc1cc(Cl)c2nonc2c1[N+](=O)[O-]	97*	41*	-2	4	20	-10	10
CN(C)c1nc(-c2ccccc2)[n+](C)s1	8	34*	-4	7	3	-20	22*
COC(=O)C1=C(c2ccc(-c3ccccc3)c(F)c2)C[C@@H]2CC[C@H]1N2C(=O)NCCc1ccccc1	-1	0	3	3	18	2	.
COC(=O)C1=C(c2ccc(C(C)=O)cc2)C[C@@H]2CC[C@H]1N2C(=O)NCc1ccco1	-5	3	1	5	8	3	.
CCN(CC)c1ccc(/C=C2\C(=O)NC(=O)N(CC3CCCO3)C2=O)cc1 (stereo not drawn)	50	4	-2	2	7	11	.
O=C1NC(=O)N(CCc2ccc(F)cc2)C(=O)/C1=C/c1ccco1	54	35*	-5	74*	0	?	3
CCN(CC)c1ccc(N=Cc2c(O)n(-c3ccccc3C)c(=O)[nH]c2=O)cc1	98*	28*	0	9	-27	12	0
O=S(=O)(c1ccc(Cl)cc1)N1Cc2cc(Br)ccc2-n2nncc2C1	.	0	.	2	6	.	.
CC[n+]1c(/C=C/N(C)c2ccccc2)sc2ccc(Cl)cc21	.	29*	0	6	-1	21	5
CCCc1cc(=O)oc2cc(OCC(=O)N3CCC(C(=O)O)(c4ccccc4)CC3)ccc12	.	4	-7	22	0	14	.
CCN(CC)P(c1n(C)cc[n+]1C)N(CC)CC	9	3	2	1	4	.	.
COc1ccc2[nH]cc(CCNCc3cccnc3)c2c1	-4	-2	1	-3	9	-9	.
O=C(Nc1ccc2ccccc2c1)N1C[C@H]2C[C@@H](C1)c1cccc(=O)n1C2	-5	3	2	-1	2	-1	.
CC(=O)OC1C(O)C(C)OC(OC2C(OC(=O)C3CCC4C(C3)OC3(CC(OC(=O)/C=C/c5ccccc5)C(C)CO3)C43CO3)OC(C)C(O)C2OC(C)=O)C1O (stereo not drawn)	.	1	.	3	-3	-4	.
CC1=C[C@@H]2c3cccc4[nH]cc(c34)C[C@H]2N(C)C1	-6	39*	2	-44	-13	-1	36*
SMILES	ALR inh	PRMT1 inh	LANA-H2B inh	rCAG binder	ABHD5 PLIN5 PPI	Rtt109 Vps75	PRMT1 inh conf
Nc1c2c(nc3ccccc13)CCN(Cc1ccccc1)C2	-8	44*	12	-53	-1	6	9
COCCCNP1(=O)OCC(C)([N+](=O)[O-])CO1 (stereo not drawn)	.	-4	.	-1	-11	2	.
Cc1cccc(C(O)(C(=O)O)c2ccccc2)c1 (stereo not drawn)	.	-3	.	1	-7	-5	.
COc1ccc(C2=NCC(=S)Nc3ccc(Cl)cc32)cc1Cl	-3	40*	2	1	-7	1	-2
COC1C(C)OC(OC2CC(C)(O)Cc3cc4c(c(O)c32)C(=O)c2c(O)cc3c(c2C4=O)OC2OC3(C)C(O)C(N(C)C)C2O)C(OC)C1(C)OC (stereo not drawn)	.	124*	.	-43	2	-2	98*
COc1ccccc1C=C1C(=O)NC(=S)NC1=O	.	30*	.	1	-7	-3	39*
COc1ccc2[nH]c(C)c(CCNCc3cccnc3)c2c1	43	120*	4	0	0	1	3
CC=C(C)C1(CCC)C(=O)NC(=S)NC1=O	.	-2	.	2	5	1	.
CC1CCCN(c2ccc(C(=O)N3CCC4(CC3)OCCO4)cc2[N+](=O)[O-])C1 (stereo not drawn)	-27	2	-4	-5	2	8	.
COc1ccccc1/C=C1\C(=O)NC(=S)N(c2ccccc2)C1=O	6	38*	-3	18	-3	7	21*
C1=C(c2c[nH]c3ccccc23)CCN(Cc2ccccc2)C1	25	2	-2	4	4	8	.
CC1CCCCC1NC(=O)CNC(=S)N1CC2CC(C1)c1cccc(=O)n1C2 (stereo not drawn)	.	-1	-2	1	-3	2	.
Cc1cccc(-n2c(/C=C/c3ccccn3)nc3ccccc3c2=O)c1	-9	2	-1	1	5	3	.
Cc1ccc(-c2nc(N3CCOCC3)s[n+]2-c2ccccc2)cc1	?	3	-2	0	0	-9	.
CC(C)(C)c1cc([N+](=O)[O-])cc(C(C)(C)C)c1O	.	1	1	6	.	.	.
COc1ccc(C=C2C(=O)NC(=S)NC2=O)cc1OC	.	14	.	3	-31	0	.
CC1=NNC(=O)C1Br (stereo not drawn)	.	50*	.	1	-39	12	74*
CCOC(=O)c1c(/N=C/C2C(=O)NC(=O)NC2=O)sc2c1CCC2	16	3	-7	11	-33	-3	.
C1=C(c2ccccc2)CCNC1	3	-4	2	3	7	2	.
CSc1ccc(C(=O)C2CCCN(CCCn3cccn3)C2)cc1 (stereo not drawn)	1	-1	-6	-6	5	.	.
CCN(CC)c1ccc(/C=C2/C(=O)NC(=O)N(Cc3ccco3)C2=O)cc1	38	30*	0	30	12	13	3
